Assay outcomes as filed in PubChem BioAssay.
Hits are enriched below; roughly 9.4% of the tested compounds scored in any of these assays.
AMA1 RON2 block: inhibitors of Plasmodium falciparum AMA1-RON2 interaction; AlphaScreen AMA1-biotinylated RON2 peptide binding; Potency, µM (titrated, usually from 58.2 µM), for the others: top-dose activity change, negative = inhibition, most hits filed as inhibitors; actives 0.2% (n = 360,000); AID 720542;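 also: 0% = vehicle wells and -100% = peptide control; nearly all actives have a fitted effect of over 45% in size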
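AMA1 (3D7) with his tag at 25 nM final met compounds first, then biotinylated RON2 peptide at 25 nM; detection used donor plus acceptor beads, 10 µg/mL apiece, read by AlphaScreen after 30 min at room temperature.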
Pf growth 96h: P. falciparum growth inhibition at 96 hours | Potency, µM (series often up to 28.7 µM), inactives show at the top dose activity change, negative = inhibition, usual class: inhibitors | P. falciparum luciferase reporter growth, 96 h | actives 6.9% (n = 320,000); also: % is scaled to controls: 0 for no effect and ±100 for the full control effect
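Two-generation exposure (96 h) targets delayed-death phenotype. Reporter parasites carrying integrated firefly luciferase, in red cells at 2% hematocrit and 0.05% parasitemia final, kept at 37 C, 5% CO2; luminescence loss indicates inhibition.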
SARS PLP yeast: inhibitors of SARS-CoV papain-like protease in yeast; Potency, µM (series often up to 32.9 µM), for inactives: at the highest dose activity, positive = growth rescue, actives largely listed as activators; S. cerevisiae expressing SARS-CoV PLpro, growth rescue; AID 485353; actives 0.19% (n = 330,000); calls by dose curve; also: 0% is about no effect; nearly all actives have a fitted effect of over 55% in size
Pf growth 48h: inhibits P. falciparum growth in the first generation, 48 h. P. falciparum luciferase growth in erythrocytes, 48 h. Potency, µM (titrated, usually from 28.7 µM), for the others: at the highest dose activity change, negative = inhibition, actives largely listed as inhibitors. actives 5.9% (n = 310,000). AID 504832; also: % is scaled to controls: 0 for no effect and ±100 for the full control effect
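Erythrocytes infected with P. falciparum carrying an integrated firefly luciferase reporter (2% hematocrit, 0.1% parasitemia final) were exposed to compounds in RPMI 1640 with 0.5% Albumax at 37 C, 5% CO2. Growth inhibition was scored as reduced luminescence.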
* hit, by the source's call; ? = inconclusive; nt = no result shown; [ ] = remark or other dose. Unless noted, calls follow the shape of the dose curve; as a rule, active = well fitted curve in the direction sought with a large enough effect; inconclusive = small, poorly fitted or top-dose-only effect, or another doubt; inactive = no such curve, though single readings can be large; an effect the other way counts as inactive or inconclusive. Potency is read from the fitted curve at half-maximal effect.

SMILES | AMA1 RON2 block | Pf growth 96h | SARS PLP yeast | Pf growth 48h
O=C(NNS(=O)(=O)c1ccccc1F)c1cccc(S(=O)(=O)N2CCOCC2)c1 | 4% | 4% | 9% | -1%
CNC(=O)C1Cc2ccccc2CN1S(=O)(=O)c1ccc(OC)c(OC)c1 (stereo not drawn) | 6% | -30% | 7% | ?
COC(=O)c1sccc1-c1ccc(C(N)=O)o1 | nt | 5% | 0% | -4%
COCCNC(=O)c1c(N)sc2c1CCCC2 | nt | ? | 1% | 9.3µM*
CCc1cc2c(cc3c(=O)n(CC(=O)N4CCN(c5ccccn5)CC4)nc(CC)n32)s1 | 7% | 26% | -4% | 2%
Cc1cc(NC(=O)CCNS(=O)(=O)c2ccc3[nH]c(=O)oc3c2)ccc1Br | -5% | -6% | -1% | -11%
COCCCNC(=S)N/N=C/c1cccc(OC)c1O | 45% | ? | 0% | 0.41µM*
COc1ccc(NC(=O)CN(C)CC(=O)c2[nH]c(C)c(C(C)=O)c2C)cc1 | 14% | 1% | 2% | ?
COc1cc(-c2nn3c(COc4ccccc4)nnc3s2)cc(OC)c1OC | -1% | nt | 0% | -20%
Cc1ccn2c(C(=O)N/N=C\c3cccs3)c(C)nc2c1 | 41% | ? | 4% | 6%
O=C1CCC(=O)N1OCCOc1ccc(Cl)c2ccccc12 | 3% | 9% | 16% | 2%
CC(C)(C)c1ccc2c(c1)N(CC(=O)O)C(=O)CO2 | 47% | 11% | 1% | -6%
O=C(CSc1cccc[n+]1[O-])c1cc2ccccc2o1 | 1% | 4.1µM* | -32% | nt
CC(=O)c1c(C)[nH]c(C(=O)Nc2cc(S(=O)(=O)N3CCCCC3)ccc2C)c1C | 0% | 13µM* | -1% | 13µM*
O=C(c1ccco1)N1CCN(S(=O)(=O)c2ccc3c(c2)CCN3C(=O)C2CCC2)CC1 | 1% | -6% | 8% | 13µM*
COc1ccc(/C=N/NC(=S)Nc2cc(S(=O)(=O)N3CCOCC3)ccc2N2CCOCC2)cc1O | 55% | ? | 14% | ?
CCOC(=O)[C@]12CCC=C1N(Cc1ccc3c(c1)OCO3)C(=O)[C@H](CC(=O)NCCCCc1ccccc1)C2 | -24% | nt | nt | nt
Cc1ccc(C)c(NC(=O)C2CCCN(S(=O)(=O)c3c(C)nn(C)c3C)C2)c1 (stereo not drawn) | 7% | 2.9µM* | -9% | -26%
O=C1NC[C@@H](CCCCN2C[C@H](Cc3ccccc3)N(Cc3ccccc3)C(=O)C2=O)N(CCc2ccccc2)C1=O | -3% | nt | nt | nt
COc1ccc(C(CNC(=O)c2oc3c(Cl)cccc3c2C)N2CCCC2)cc1 (stereo not drawn) | 5% | 10µM* | -6% | ?
CCn1c(COc2ccccc2Cl)nnc1SCC(=O)Nc1ncccc1C | -11% | 0% | 5% | 14%
CC(C)CCNC(=O)c1c(CSc2ccccc2)noc1C(=O)NCc1ccccc1 | 1% | 13µM* | 1% | ?
COc1ccc(NC(=O)COc2ccc(/C=N/n3c(C)nnc3C)cc2OC)cc1 | -2% | 12µM* | 5% | nt
COc1ccc(CNC(=O)/C=C/[C@H]2O[C@@H](n3cnc4c(NC(=O)c5ccccc5)ncnc43)[C@H](O)[C@@H]2O)cc1 | 10% | nt | nt | nt
CCOc1nc2ccccc2nc1NS(=O)(=O)c1ccccc1 | 13% | 17% | ? | 17%
SMILES | AMA1 RON2 block | Pf growth 96h | SARS PLP yeast | Pf growth 48h
Cc1cccn2cc(-c3cccc(S(=O)(=O)N4CC(C)OC(C)C4)c3)nc12 (stereo not drawn) | 9% | ? | 10% | -18%
CCOc1ccc(N(CC)C(=O)c2nn(-c3ccc(OC)cc3)c(=O)c3c2c2ccccc2n3C)cc1 | -1% | ? | -1% | 1.5µM*
O=C(c1[nH]ncc1-c1cccc(Br)c1)C1CO1 (stereo not drawn) | 15% | ? | 0% | 15µM*
CCOC(=O)c1cccc(Nc2nc(-c3cccnc3)nc3ccccc23)c1 | -23% | 8.3µM* | -3% | 13µM*
COc1cc(NC(C)CCCN)c2ncccc2c1Oc1ccccc1 (stereo not drawn) | 3% | 2.1µM* | -24% | ?
NS(=O)(=O)c1ccc(NC(=O)COC(=O)CCC2CCCCC2)cc1 | -2% | -30% | 12% | -2%
CCNC(=S)N/N=C1\CCCCc2ccccc21 | 10% | ? | -30% | 12µM*
COc1ccc(S(=O)(=O)NC2CC2)cc1Cl | -4% | 2.3µM* | ? | -23%
NC(=S)N=Nc1ccc(NN=C(N)N)cc1 | ? | ? | 2% | 1.2µM*
Cc1ccc(N2C(=O)CSCC2=O)cc1 | 6% | nt | 9% | -6%
O=C(OCc1ccccc1)c1cccnc1 | nt | 15µM* | nt | ?
CCC(=O)c1c(CC)c2n3c1CC[C@H]3CCC2 | -2% | 44% | 1% | 7%
C=CCn1c(CCNC(=O)c2cccs2)nnc1SCC(=O)c1ccc(Br)cc1 | -7% | ? | 6% | nt
CC(=O)C1=C(C)NC(SCC(=O)c2ccc(Cl)cc2)=C(C#N)C1CC(C)C (stereo not drawn) | 37% | nt | -14% | ?
Cc1ccc(NC2=C(Cl)C(=O)OC2NC(=O)c2ccccc2)cc1 (stereo not drawn) | -10% | 1µM* | -8% | ?
COc1ccc(CCNC(=O)c2ccc(SC)cc2OC)cc1 | -3% | 2.6µM* | -2% | ?
CCCCCCn1c(N)c(C(=O)NCCN2CCOCC2)c2nc3ccccc3nc21 | 18% | ? | -7% | 9.3µM*
CN(Cc1ccccc1)c1nc2c(c(=O)[nH]c(=O)n2C)n1C | 2% | 1% | ? | 0%
CC(C)(C)C(=O)Nc1ccccc1C(=O)Nc1cccnc1 | 3% | 46% | 2% | 9%
O=C(c1cnn2c(C(F)(F)F)cc(-c3ccc4c(c3)OCO4)nc12)N1CCCCC1 | 1% | 8.3µM* | 2% | 0%
COc1cccc(/C=C2\SC(=S)N(CCCC(=O)N(CCO)c3ccccc3)C2=O)c1 | ? | 1.9µM* | 9% | 12µM*
c1cc2nncn2nc1N1CCCC1 | 2% | nt | 16% | 1%
Nc1ccc(C(=O)Oc2ccc([N+](=O)[O-])cc2)c(O)c1 | nt | 99% | 2% | 5%
CCOC(=O)N1CCN(C(=O)CSc2nnc(-c3cccc(OC)c3)o2)CC1 | 1% | nt | 8% | 9.3µM*
